# Source: PubChem BioAssay (Tox21)
# Several values for one entry are separate records, joined by “and”; a condition that tells them apart may be missing. Equal entries are not always repeated. Results filed as inconclusive are left out. Entries that show only a call come without a potency. A structure can be active in one record and inactive in another. Activity calls are given as the source filed them. The call rests on the fitted dose curve; in most records, active means well fitted curve in the direction sought with a large enough effect in the repeat runs; inconclusive means weak or mixed curves; inactive means no such curve, though single readings can be large; an effect the other way counts as inactive or inconclusive.
# System: not listed separately
# Test: Caspase-3/7 induction in CHO-K1 cells by small molecules, qHTS assay (AID 1346980); further: nearly all actives have a fitted effect of over 15% in size
# Conditions: CHO-K1 caspase-3/7 induction, Caspase-Glo luminescence, 17 h; series mostly up to 92.4 µM
# Method in brief: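 Wild-type CHO-K1 cells exposed to compounds for 17hr at 37 C, 5% CO2. Caspase-3/7 activity then measured by Caspase-Glo 3/7 luminescence after 30min at room temperature.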
row,SMILES,outcome
1,CCCCCCCCCCCCCCCCCC(=O)O,inactive
2,CN1C(=O)CCS(=O)(=O)C1c1ccc(Cl)cc1 (stereo not drawn),inactive
3,CC[N+](=O)[O-],inactive
4,[N-]=[N+]=CC(=O)OC[C@H](N)C(=O)O,inactive
5,CCOP(=S)(OCC)Oc1cc(C)nc(C(C)C)n1,inactive
6,Nc1ncc([N+](=O)[O-])s1,inactive
7,C/C=C/c1ccc2c(c1)OCO2,inactive
8,Clc1cnc(Oc2ccc(Oc3ncc(Cl)cc3Cl)cc2)c(Cl)c1,inactive
9,CN(C)NC(=O)CCC(=O)O,inactive
10,COC(=O)Nc1cccc(OC(=O)Nc2cccc(C)c2)c1,inactive
11,Nc1ccc([As](=O)(O)O)cc1,inactive
12,CCSC(=O)N1CCCCCC1,inactive
13,O=C(O)C1C(C(=O)O)C2(Cl)C(Cl)=C(Cl)C1(Cl)C2(Cl)Cl (stereo not drawn),inactive
14,NNc1ccccc1,inactive
15,C=CC(=O)OCC(CC)CCCC (stereo not drawn),inactive
16,CC(=O)C1CCOC1=O (stereo not drawn),inactive

row,SMILES,outcome
1,OCC(O)CCl (stereo not drawn),inactive
2,Cc1ccc(N)cc1,inactive
3,Oc1ccc(Cl)cc1,inactive
4,Nc1cccc(Cl)c1,inactive
5,Cc1cc(Cl)ccc1OC(C)C(=O)O (stereo not drawn),inactive
6,Oc1c(Br)cc(Br)cc1Br,inactive
7,Cc1ccccc1N,inactive
8,O=C/C=C/c1ccccc1,inactive
9,CNC(=O)O/N=C(\SC)C(=O)N(C)C,inactive
10,Nc1ccc(N)cc1,inactive
11,Cc1cccc(N)c1,inactive
12,C=C(C)C(=O)OCC(CC)CCCC (stereo not drawn),inactive
13,CNC(=O)O/N=C/C(C)(C)S(C)=O (stereo not drawn),inactive
14,C[C@]12CC[C@H](O)CC1=CC[C@@H]1[C@@H]2CC[C@]2(C)C(=O)CC[C@@H]12,inactive
15,C=CCN=C=S,inactive

# System: not listed separately
# Test: Caspase-3/7 induction in HepG2 cells by small molecules, qHTS cell viability counter screen (AID 1346981); further: nearly all actives have a fitted effect of over 30% in size; further: potency means the concentration at half of the fitted maximal effect
# Conditions: CellTiter-Fluor fluorescence, 17 h; series mostly up to 92.4 µM
# Method in brief: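 In this quantitative HTS counter screen, compounds delivered in DMSO were left on unmodified HepG2 cells for 16 hr at 37 C. Viability was then determined fluorometrically with CellTiter-Fluor, in parallel with caspase-3/7 induction in the same wells.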
row,SMILES,Potency
1,CCCCCCCCCCCCCCCCCC(=O)O,inactive
2,CN1C(=O)CCS(=O)(=O)C1c1ccc(Cl)cc1 (stereo not drawn),inactive
3,CC[N+](=O)[O-],inactive
4,[N-]=[N+]=CC(=O)OC[C@H](N)C(=O)O,inactive
5,CCOP(=S)(OCC)Oc1cc(C)nc(C(C)C)n1,inactive
6,Nc1ncc([N+](=O)[O-])s1,54.9 µM (active) and inactive
7,C/C=C/c1ccc2c(c1)OCO2,inactive
8,Clc1cnc(Oc2ccc(Oc3ncc(Cl)cc3Cl)cc2)c(Cl)c1,inactive
9,CN(C)NC(=O)CCC(=O)O,inactive
10,COC(=O)Nc1cccc(OC(=O)Nc2cccc(C)c2)c1,inactive
11,Nc1ccc([As](=O)(O)O)cc1,inactive
12,CCSC(=O)N1CCCCCC1,inactive
13,O=C(O)C1C(C(=O)O)C2(Cl)C(Cl)=C(Cl)C1(Cl)C2(Cl)Cl (stereo not drawn),inactive
14,NNc1ccccc1,inactive
15,C=CC(=O)OCC(CC)CCCC (stereo not drawn),inactive
16,CC(=O)C1CCOC1=O (stereo not drawn),inactive
17,OCC(O)CCl (stereo not drawn),inactive
18,Cc1ccc(N)cc1,inactive
19,Oc1ccc(Cl)cc1,inactive
20,Nc1cccc(Cl)c1,inactive
21,Cc1cc(Cl)ccc1OC(C)C(=O)O (stereo not drawn),inactive
22,Oc1c(Br)cc(Br)cc1Br,inactive
23,Cc1ccccc1N,inactive
24,O=C/C=C/c1ccccc1,inactive
25,CNC(=O)O/N=C(\SC)C(=O)N(C)C,inactive
26,Nc1ccc(N)cc1,54.5 µM (active) and inactive
27,Cc1cccc(N)c1,inactive
28,C=C(C)C(=O)OCC(CC)CCCC (stereo not drawn),inactive
29,C[C@]12CC[C@H](O)CC1=CC[C@@H]1[C@@H]2CC[C@]2(C)C(=O)CC[C@@H]12,inactive
30,C=CCN=C=S,inactive

# Molecular target: Nuclear receptor subfamily 1 group I member 2 (Homo sapiens) (UniProt O75469)
# Test: Human pregnane X receptor (PXR) small molecule agonists, qHTS assay (AID 1346982); further: nearly all actives have a fitted effect of over 35% in size; further: potency means the concentration at half of the fitted maximal effect
# Conditions: PXR-Luc HepG2, CYP3A4 luciferase reporter, 24 h; series mostly up to 92.4 µM
# Method in brief: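 Reporter HepG2 cells expressing PXR-Luc are cultured in charcoal-stripped FBS (5%), treated with compounds for 24 hr at 37 C, and assayed by ONE-Glo luminescence after 30 min at room temperature.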
# Sequence of Nuclear receptor subfamily 1 group I member 2 (Homo sapiens) (O75469 whole entry, looked up): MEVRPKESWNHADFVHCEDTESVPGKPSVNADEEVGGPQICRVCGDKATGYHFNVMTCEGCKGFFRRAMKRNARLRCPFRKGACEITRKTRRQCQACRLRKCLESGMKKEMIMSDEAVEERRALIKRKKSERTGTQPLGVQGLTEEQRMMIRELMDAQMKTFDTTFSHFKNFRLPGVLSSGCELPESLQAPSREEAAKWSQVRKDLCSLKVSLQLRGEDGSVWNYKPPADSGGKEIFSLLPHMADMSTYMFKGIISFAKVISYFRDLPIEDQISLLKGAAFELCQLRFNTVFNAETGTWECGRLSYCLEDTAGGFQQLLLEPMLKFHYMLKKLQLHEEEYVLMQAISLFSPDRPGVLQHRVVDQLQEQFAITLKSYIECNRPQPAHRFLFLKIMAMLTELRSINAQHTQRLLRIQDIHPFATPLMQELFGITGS
row,SMILES,Potency
1,CCCCCCCCCCCCCCCCCC(=O)O,30.4 µM (active) and inactive
2,CN1C(=O)CCS(=O)(=O)C1c1ccc(Cl)cc1 (stereo not drawn),inactive
3,CC[N+](=O)[O-],inactive
4,[N-]=[N+]=CC(=O)OC[C@H](N)C(=O)O,inactive
5,Nc1ncc([N+](=O)[O-])s1,inactive
6,C/C=C/c1ccc2c(c1)OCO2,inactive
7,Clc1cnc(Oc2ccc(Oc3ncc(Cl)cc3Cl)cc2)c(Cl)c1,inactive
8,CN(C)NC(=O)CCC(=O)O,inactive
9,COC(=O)Nc1cccc(OC(=O)Nc2cccc(C)c2)c1,10.9 µM (active)
10,Nc1ccc([As](=O)(O)O)cc1,inactive
11,CCSC(=O)N1CCCCCC1,inactive
12,O=C(O)C1C(C(=O)O)C2(Cl)C(Cl)=C(Cl)C1(Cl)C2(Cl)Cl (stereo not drawn),inactive
13,NNc1ccccc1,61 µM (active) and inactive
14,CC(=O)C1CCOC1=O (stereo not drawn),inactive
15,OCC(O)CCl (stereo not drawn),inactive
16,Cc1ccc(N)cc1,4.35 µM (active) and 29.6 µM (active) and 27.3 µM (active)
17,Nc1cccc(Cl)c1,inactive
18,Cc1cc(Cl)ccc1OC(C)C(=O)O (stereo not drawn),inactive
19,Oc1c(Br)cc(Br)cc1Br,68.7 µM (active) and 61.1 µM (active) and inactive
20,Cc1ccccc1N,inactive and 54.5 µM (active)
21,CNC(=O)O/N=C(\SC)C(=O)N(C)C,inactive
22,Nc1ccc(N)cc1,54.5 µM (active) [middle of 4 runs]
23,Cc1cccc(N)c1,54.6 µM (active) and inactive
24,C=C(C)C(=O)OCC(CC)CCCC (stereo not drawn),inactive
25,CNC(=O)O/N=C/C(C)(C)S(C)=O (stereo not drawn),inactive
26,C[C@]12CC[C@H](O)CC1=CC[C@@H]1[C@@H]2CC[C@]2(C)C(=O)CC[C@@H]12,54.5 µM (active) and 48.6 µM (active) and inactive
27,C=CCN=C=S,55.7 µM (active) and inactive
